Vaccinia mCherry = inhibitors of vaccinia virus infection (mCherry reporter signal). Vaccinia virus mCherry reporter infection, fluorescence. Potency, µM (series often up to 36.5 µM), without a hit: at the highest dose activity change, negative = inhibition, actives largely listed as inhibitors. actives 0.63% (n = 310,000); calls by dose curve; tested in A549 cells; note: % is set by controls: 0 for no effect and ±100 for the full control effect; nearly all actives have a fitted effect of over 35% in size
Pf growth 48h = P. falciparum growth inhibition at 48 hours (one generation) | P. falciparum luciferase growth in erythrocytes, 48 h | Potency, µM (series often up to 28.7 µM), for inactives: at the highest dose activity change, negative = inhibition, usual class: inhibitors | actives 5.9% (n = 310,000); note: % is set by controls: 0 for no effect and ±100 for the full control effect
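Read-out is firefly luciferase luminescence from an integrated reporter in P. falciparum, so falling signal marks reduced parasite growth. Infected erythrocytes were at 2% hematocrit and 0.1% parasitemia (final) in Albumax-supplemented RPMI 1640.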
Pf growth 96h = inhibits malaria parasite growth, 96 h | P. falciparum luciferase reporter growth, 96 h | Potency, µM (series often up to 28.7 µM), for inactives: top-dose activity change, negative = inhibition, usual class: inhibitors | actives 6.9% (n = 320,000) | AID 504834; note: % is set by controls: 0 for no effect and ±100 for the full control effect
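Cell-based qHTS: luciferase-tagged P. falciparum in erythrocytes (2% hematocrit, 0.05% parasitemia final) incubated with compounds for 96 hours, 37 C, 5% CO2; luciferase detection reagent then added and luminescence measured.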
NS1 inh = influenza NS1 inhibition; Potency, µM (top dose mostly 46.1 µM), without a hit: at the highest dose activity, positive = more growth; actives 0.4% (n = 270,000); calls by dose curve; note: actives are rising curves; nearly all actives have a fitted effect of over 50% in size
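Recovery from NS1-induced slow growth read by OD600 in budding yeast switched to galactose assay medium (pH 6.0, -URA) at 1:100 dilution. Compound 23 nl per well; the matching strain lacking NS1 serves as control.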
VACV Venus inh = vaccinia inhibition (Venus reporter); Vaccinia virus Venus reporter expression, fluorescence; Potency, µM (top dose mostly 36.5 µM), inactives show at the highest dose activity change, negative = inhibition, actives largely listed as inhibitors; actives 0.46% (n = 330,000); calls by dose curve; tested in A549 cells; note: % is set by controls: 0 for no effect and ±100 for the full control effect; nearly all actives have a fitted effect of over 30% in size
HCV inhibitor = inhibitors of hepatitis C virus infection; actives 3.4% (n = 340,000); Huh7.5.1 HCVcc-Cre infection, luciferase reporter, 44 h; Potency, µM (doses to about 41.8 µM), inactives show top-dose activity change, negative = inhibition, hits mostly inhibitors; note: % is set by controls: 0 for no effect and ±100 for the full control effect
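Compounds are dispensed onto cells plated 4 h earlier at 1,000 per well, with HCVcc-Cre virus (about 0.5 moi) added next. Following 44 h of culture, luminescent signal is measured for 15 sec after 15 min with substrate at room temperature.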
* marks the source's active call; other numbers are inactive results; i = inactive; ? = inconclusive; . = not tested or not shown; [ ] = remark or other dose. Hits are enriched below; roughly 11% of the tested compounds scored in any of these assays. Unless noted, calls come from the whole dose curve; as a rule, active = well fitted inhibition curve with a large enough effect; inconclusive = small, poorly fitted or top-dose-only effect, or another doubt; inactive = no such curve, though single readings can be large or run the other way. Potency is the fitted concentration of half-maximal effect.

SMILES	Vaccinia mCherry	Pf growth 48h	Pf growth 96h	NS1 inh	VACV Venus inh	HCV inhibitor
CCC(O)C(C)(C)C (stereo not given)	i	36%	?	.	-13%	14%
COc1ccc(C(c2sc3nc(C)nn3c2O)N2CCC(O)CC2)cc1OC (stereo not given)	1%	-1%	2%	1%	5%	15%
Cc1cc(-c2ccc(C(C)C)c(S(=O)(=O)N3CCN(c4ccccn4)CC3)c2)on1	.	?	?	-47%	.	11µM*
CCN(CC)S(=O)(=O)c1cc(NC(=O)C(C)N(C)CC(=O)Nc2c(C)cccc2C)ccc1C (stereo not given)	-29%	12µM*	12µM*	-21%	-15%	?
Cc1ccc(NC(=O)c2ccc(S(=O)(=O)N3CC(C)CC(C)C3)cc2)cc1S(=O)(=O)N1CCOCC1 (stereo not given)	.	.	.	.	.	7.9µM*
Cc1c(C(=O)C(=O)N2CCN(C)CC2)c2ccccc2n1C	i	-2%	?	.	-9%	28%
O=C(CSc1nc2cc([N+](=O)[O-])ccc2n1-c1ccccc1)NCc1ccc2c(c1)OCO2	i	-22%	10µM*	4µM*	-4%	?
O=C(NCCC1=CCCCC1)C1CCN(C(=O)N2CCOc3ccc(Cl)cc32)CC1	1%	.	.	.	2%	.
CCCN(CC1CC1)C(=S)Nc1ccccc1F	i	19%	-4%	14%	-6%	-2%
CCOC(=O)c1c(C)n(C)c2cc(CN(C)C)c(O)c(S(=O)(=O)c3ccccc3)c12	-3%	23%	?	1%	-5%	3%
CCOc1ccc(S(=O)(=O)N(C)c2ccc(OCC(=O)NCCc3ccc(OC)cc3)cc2)cc1	.	93%	3.3µM*	-6%	.	-19%
Cc1cccc(C(=O)NCCc2csc(C)n2)c1	0%	13%	16%	3%	3%	26%
CC(=O)O[C@H]1CC[C@@]2(C)[C@@H](CC[C@H]3[C@H]2CC(=O)[C@@]2(C)[C@@H]3C[C@H]3CC(C)=CC(=O)[C@H]32)C1	.	.	.	-13%	.	.
COc1ccc(CNc2nc3c(c(=O)n(Cc4ccc(F)cc4)c(=O)n3C)n2C)cc1	.	9.3µM*	-25%	-107%	.	?
COc1ccccc1-c1sc2cc3c(cc2c1C#Cc1ccccn1)OCO3	0%	-19%	?	.	-17%	1%
CC(=O)N1c2ccc(S(=O)(=O)N3CCCC(C(=O)N4CCCCC4)C3)cc2CC1C (stereo not given)	-27%	?	10µM*	-17%	-18%	-23%
CCc1ccc(-c2nc(CN3CCC(C(=O)NCc4ccc(F)cc4)CC3)c(C)o2)cc1	.	13µM*	?	11%	.	18µM*
OC1(c2cccc(C(F)(F)F)c2)CCNCC1	.	-1%	13µM*	1%	.	2%
Cc1cc(C(=O)CSc2nnc(-c3ccccc3)n2C)c(C)n1C	.	-2%	-1%	?	.	-2%
O=C(CN1C2CCCC1CC(NC(=O)c1ccccc1)C2)Nc1ccccc1 (stereo not given)	-18%	?	8.3µM*	16%	-5%	-1%
CCOC(=O)c1ccc(Nc2nc(-c3cccnc3)nc3ccccc23)cc1	.	5.9µM*	79%	-12%	?	?
COc1ccc(NCc2ccccc2[N+](=O)[O-])cc1OC	-14%	?	?	24%	4%	-5%
CN1CCN(C(=O)c2cccc(S(=O)(=O)N3CCCCC3)c2)CC1	i	4%	?	4%	-4%	1%
COC(=O)c1cc(S(=O)(=O)NCc2cccc(Br)c2)c[nH]1	.	9%	9.3µM*	-2%	.	-2%
N=c1n(CCN2CCCC2)c2ccccc2n1CC(O)c1ccc(Cl)c(Cl)c1 (stereo not given)	.	?	121%	1%	.	11µM*
